Screens (PubChem BioAssay)
A selection: hits, their analogues and other compounds. The true share with any hit is near 1.6%.
OPRM1-OPRD1 ag = agonists of human mu-delta opioid receptor heterodimerization | activation, % at 9.3 µM | 340,000 tested, 0.3% active | cells, OPRM1-OPRD1 heterodimerization, luminescence; in the data active = activation above about 18%
Target sequence (P35372 whole entry, looked up): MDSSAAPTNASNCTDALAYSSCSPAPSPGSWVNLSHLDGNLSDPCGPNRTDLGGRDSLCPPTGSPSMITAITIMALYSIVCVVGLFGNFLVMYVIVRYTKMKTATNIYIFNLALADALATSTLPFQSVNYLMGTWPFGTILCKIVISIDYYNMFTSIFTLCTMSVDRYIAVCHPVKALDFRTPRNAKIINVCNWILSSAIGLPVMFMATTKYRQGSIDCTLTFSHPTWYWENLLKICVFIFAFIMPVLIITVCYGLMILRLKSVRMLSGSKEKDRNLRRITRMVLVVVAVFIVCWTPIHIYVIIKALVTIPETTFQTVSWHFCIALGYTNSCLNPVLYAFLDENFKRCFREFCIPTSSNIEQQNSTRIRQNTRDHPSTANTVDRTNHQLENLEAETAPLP
Target sequence (P41143 whole entry, looked up): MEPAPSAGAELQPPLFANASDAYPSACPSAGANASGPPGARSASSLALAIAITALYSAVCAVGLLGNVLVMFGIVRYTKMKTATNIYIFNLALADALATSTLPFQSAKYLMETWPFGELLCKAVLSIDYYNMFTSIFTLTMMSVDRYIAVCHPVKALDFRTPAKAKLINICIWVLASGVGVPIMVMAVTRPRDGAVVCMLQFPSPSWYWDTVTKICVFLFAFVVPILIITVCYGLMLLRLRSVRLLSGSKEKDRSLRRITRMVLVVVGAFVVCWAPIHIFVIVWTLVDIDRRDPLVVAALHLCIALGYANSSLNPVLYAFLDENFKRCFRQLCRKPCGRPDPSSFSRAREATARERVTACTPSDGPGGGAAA
MOR-DOR inv ag = mu-delta opioid heterodimer inverse agonism; cell-based MOR-DOR heterodimer luminescence; inhibition, % at 9.3 µM; P35372+P41143; 340,000 tested, 0.21% active; in the data active = inhibition above about 22%, passing the limit was not always enough
HTR5A ag = activates human HTR5A in OPRM1-OPRD1 agonist counter-screen | activation, % at 9.3 µM | 340,000 tested, 0.61% active | HTR5A agonist assay, luminescence, cell-based | P47898; in the data active = activation mostly above about 9.5%, no sharp cut-off; inactive = mostly below about 7.6%
m5-HT2A agonist = mouse HTR2A agonism via beta-arrestin recruitment | CHO-K1 mHTR2A beta-arrestin complementation, luminescence; percent of 30 µM serotonin response | activation, % at 7.6 µM | 360,000 tested, 0.66% active | AID 624169;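 active = activation above a run cutoff, the mean activation of all tested compounds plus 3 SD, cut at about 14% in these data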
HTR5A inv ctr = HTR5A inverse agonism, opioid heterodimer counter-screen; inhibition, % at 9.3 µM; 340,000 tested, 0.083% active; P47898; HTR5A cell line, luminescence; AID 504634; in the data active = inhibition mostly above about 23%, no sharp cut-off; inactive = mostly below about 18%
MOR-DOR inv conf = confirmation of human OPRM1-OPRD1 heterodimerization inverse agonists; shares compounds with MOR-DOR inv ag; cells expressing OPRM1/OPRD1 heterodimer, luminescence; 580 tested, 20% active; inhibition, % at 9.3 µM; in the data active = inhibition above about 32%
HTR5A inv ctr2 = HTR5A inverse agonism, opioid heterodimer counter-screen; shares compounds with MOR-DOR inv ag; HTR5A-expressing cells, luminescence; inhibition, % at 9.3 µM; 580 tested, under 10 active; AID 504914; call rule not given here
Numbers stand for hits.

For CSC1=C(C#N)C(c2ccccc2C)C(C#N)=C(N)N1 (stereo not drawn) the results were OPRM1-OPRD1 ag inactive, MOR-DOR inv ag 38, HTR5A ag inactive, m5-HT2A agonist inactive, HTR5A inv ctr inactive, MOR-DOR inv conf inactive and HTR5A inv ctr2 inactive.
`O=C(O)c1ccccc1C(=O)NNc1ccc(Cl)cc1` gave OPRM1-OPRD1 ag inactive, MOR-DOR inv ag 39.1, HTR5A ag inactive, m5-HT2A agonist inactive, HTR5A inv ctr inactive, MOR-DOR inv conf inactive and HTR5A inv ctr2 inactive.
O=S(=O)(Cc1ccccc1)NCC1CCCN(Cc2ccc(F)c(F)c2)C1 (stereo not drawn) was read as OPRM1-OPRD1 ag inactive, MOR-DOR inv ag inactive, HTR5A ag inactive, m5-HT2A agonist inactive and HTR5A inv ctr inactive.
For Cn1c(N)c(C(=O)COC(=O)/C=C/c2ccc(Cl)c(Cl)c2)c(=O)n(C)c1=O the results were OPRM1-OPRD1 ag inactive, MOR-DOR inv ag inactive, HTR5A ag inactive, m5-HT2A agonist inactive and HTR5A inv ctr inactive.
For O=C(Nc1ccccc1[N+](=O)[O-])C1COc2ccccc2O1 (stereo not drawn) the results were OPRM1-OPRD1 ag inactive, MOR-DOR inv ag inactive, HTR5A ag inactive, m5-HT2A agonist inactive and HTR5A inv ctr inactive.
For O=C(NCc1nnc(SCC(=O)N2CCN(c3ccccc3)CC2)o1)c1ccccc1 the results were OPRM1-OPRD1 ag inactive, MOR-DOR inv ag inactive, HTR5A ag inactive, m5-HT2A agonist inactive and HTR5A inv ctr inactive.
CC1(C)NC(=O)N(CC(=O)O)C1=O was read as OPRM1-OPRD1 ag inactive, MOR-DOR inv ag inactive, HTR5A ag inactive, m5-HT2A agonist inactive and HTR5A inv ctr inactive.
CN1C(=O)C(O)(CC(=O)c2ccccn2)c2cc(Br)ccc21 (stereo not drawn) was read as OPRM1-OPRD1 ag inactive, MOR-DOR inv ag 74, HTR5A ag inactive, m5-HT2A agonist inactive, HTR5A inv ctr inactive, MOR-DOR inv conf inactive and HTR5A inv ctr2 inactive.
Screening O=C(CNC(=O)c1ccc(Cl)cc1)NNc1c(F)c(F)cc(F)c1F returned OPRM1-OPRD1 ag inactive, MOR-DOR inv ag inactive, HTR5A ag inactive, m5-HT2A agonist inactive and HTR5A inv ctr inactive.
For Cc1ccc(NC(=O)CCNS(=O)(=O)c2ccc3[nH]c(=O)oc3c2)cc1 the results were OPRM1-OPRD1 ag inactive, MOR-DOR inv ag inactive, HTR5A ag inactive, m5-HT2A agonist inactive and HTR5A inv ctr inactive.
Screening CN(C)S(=O)(=O)c1ccc(/C(O)=C2/C(=O)C(=O)N(Cc3cccnc3)C2c2cccs2)cc1 (stereo not drawn) returned OPRM1-OPRD1 ag inactive, MOR-DOR inv ag 39.5, HTR5A ag inactive, m5-HT2A agonist inactive, HTR5A inv ctr inactive, MOR-DOR inv conf inactive and HTR5A inv ctr2 inactive.
Cc1cc(C(=O)NNc2ccc(C)c(C)c2)no1 was read as OPRM1-OPRD1 ag inactive, MOR-DOR inv ag 57.8, HTR5A ag inactive, m5-HT2A agonist inactive, HTR5A inv ctr inactive, MOR-DOR inv conf inactive and HTR5A inv ctr2 inactive.
O=C(NNc1ccc(O)cc1)c1ccc(Br)cc1 was read as OPRM1-OPRD1 ag inactive, MOR-DOR inv ag 65.6, HTR5A ag inactive, m5-HT2A agonist inactive, HTR5A inv ctr inactive, MOR-DOR inv conf 61.8 and HTR5A inv ctr2 inactive.
For COC(=O)[C@@]1(Cc2ccccc2)[C@H]2C(=O)N(C)C(=O)[C@H]2[C@H]2CN(C)C(=NCc3ccccc3)N21 the results were OPRM1-OPRD1 ag inactive, MOR-DOR inv ag inactive, HTR5A ag inactive, m5-HT2A agonist inactive and HTR5A inv ctr inactive.
For N#Cc1ccc(CN(c2ccncc2)S(=O)(=O)c2ccccc2)cc1 the results were OPRM1-OPRD1 ag inactive, MOR-DOR inv ag inactive, HTR5A ag inactive, m5-HT2A agonist inactive and HTR5A inv ctr inactive.
COc1ccccc1CNS(=O)(=O)c1c(C(=O)N2CCCCCC2)c(C)n(C)c1C was read as OPRM1-OPRD1 ag inactive, MOR-DOR inv ag inactive, HTR5A ag inactive, m5-HT2A agonist inactive and HTR5A inv ctr inactive.
COc1ccc(Cl)cc1NC(=O)CNCC(c1ccccc1)N(C)C (stereo not drawn) was read as OPRM1-OPRD1 ag inactive, MOR-DOR inv ag inactive, HTR5A ag inactive, m5-HT2A agonist inactive and HTR5A inv ctr inactive.
Screening CCCc1ccc(C(=O)NNc2ccc(F)cc2)cc1 returned OPRM1-OPRD1 ag inactive, MOR-DOR inv ag 43.5, HTR5A ag inactive, m5-HT2A agonist inactive, HTR5A inv ctr inactive, MOR-DOR inv conf inactive and HTR5A inv ctr2 inactive.
`Cc1ccc(Cl)c2c1NC(=O)C2=O` gave OPRM1-OPRD1 ag inactive, MOR-DOR inv ag 86, HTR5A ag inactive, m5-HT2A agonist inactive, HTR5A inv ctr inactive, MOR-DOR inv conf 74 and HTR5A inv ctr2 inactive.
For Cc1cccc(C(=O)NCC(=O)N2CCCC2)c1 the results were OPRM1-OPRD1 ag inactive, MOR-DOR inv ag inactive, HTR5A ag inactive, m5-HT2A agonist inactive and HTR5A inv ctr inactive.
Screening O=C(CCCC(=O)c1ccc(O)cc1)c1ccc(O)cc1 returned OPRM1-OPRD1 ag inactive, MOR-DOR inv ag inactive, HTR5A ag inactive, m5-HT2A agonist inactive and HTR5A inv ctr inactive.
O=C(COC(=O)C1CCN(S(=O)(=O)c2cccs2)CC1)c1ccc2c(c1)OCCO2 was read as OPRM1-OPRD1 ag inactive, MOR-DOR inv ag inactive, HTR5A ag inactive, m5-HT2A agonist inactive and HTR5A inv ctr inactive.
Screening Cc1ccc2cc(C=O)c(N3CCOCC3)nc2c1C returned OPRM1-OPRD1 ag inactive, MOR-DOR inv ag 36, HTR5A ag inactive, m5-HT2A agonist inactive, HTR5A inv ctr inactive, MOR-DOR inv conf inactive and HTR5A inv ctr2 inactive.
Cc1cc(O)c(/C=N/Nc2ccc(Cl)cc2)c(=O)o1 was read as OPRM1-OPRD1 ag inactive, MOR-DOR inv ag 46, HTR5A ag inactive, m5-HT2A agonist inactive, HTR5A inv ctr inactive, MOR-DOR inv conf inactive and HTR5A inv ctr2 inactive.
`Cc1cc(C(=O)NNc2ccc(Cl)cc2)no1` gave OPRM1-OPRD1 ag inactive, MOR-DOR inv ag 35.1, HTR5A ag inactive, m5-HT2A agonist inactive, HTR5A inv ctr inactive, MOR-DOR inv conf inactive and HTR5A inv ctr2 inactive.
Screening COc1ccc(OC)c(/C=C2\SC(N3CCCCC3)=NC2=O)c1 returned OPRM1-OPRD1 ag inactive, MOR-DOR inv ag inactive, HTR5A ag inactive, m5-HT2A agonist inactive and HTR5A inv ctr inactive.
For O=C(NCc1ccc(F)cc1)Nc1ccccc1 the results were OPRM1-OPRD1 ag inactive, MOR-DOR inv ag inactive, HTR5A ag inactive, m5-HT2A agonist inactive and HTR5A inv ctr inactive.
`O=C(NCc1ccccc1)c1nc(S(=O)(=O)Cc2ccccc2)ncc1Cl` gave OPRM1-OPRD1 ag inactive, MOR-DOR inv ag 34.8, HTR5A ag inactive, m5-HT2A agonist inactive, HTR5A inv ctr inactive, MOR-DOR inv conf inactive and HTR5A inv ctr2 inactive.
Cc1ccc(NNC(=O)c2c(C)noc2C)cc1Cl was read as OPRM1-OPRD1 ag inactive, MOR-DOR inv ag 41.3, HTR5A ag inactive, m5-HT2A agonist inactive, HTR5A inv ctr inactive, MOR-DOR inv conf inactive and HTR5A inv ctr2 inactive.
For O=C(O)c1cccc2c1C(=O)c1ccc(-c3ccc(F)cc3F)cc1S2(=O)=O the results were OPRM1-OPRD1 ag inactive, MOR-DOR inv ag inactive, HTR5A ag inactive, m5-HT2A agonist inactive and HTR5A inv ctr inactive.
Screening CCOC(=O)C1Oc2ccccc2C(c2cccc3ccccc23)=C1C(=O)OC (stereo not drawn) returned OPRM1-OPRD1 ag inactive, MOR-DOR inv ag inactive, HTR5A ag inactive, m5-HT2A agonist inactive and HTR5A inv ctr inactive.
